# Measurements taken from PubChem BioAssay (NCI).
# The panel holds about 83,000 compounds, 20% with a hit somewhere; the sample as a whole holds those more often.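 Interpretation: 100, growth as untreated; towards 0, rising growth inhibition; 0, no net growth; 0 to -100, cell death. Compounds scoring below 10 were considered active.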 Unmarked numbers belong to inactive results. The source made the active and inactive calls.
# Assays:
# Experiment in all cases: NCI-60 one-dose screen, 48 h (100 = growth as untreated, 0 = no growth, -100 = all killed)
# SK-MEL-2 melanoma = conditions: 10 µM unless noted
# EKVX NSCLC = conditions: 10 µM unless noted
# SN12C renal = conditions: 10 µM unless noted
# UO-31 renal = conditions: 10 µM unless noted
# TK-10 renal = conditions: 10 µM unless noted
# ACHN renal = conditions: 10 µM unless noted
# CAKI-1 renal = conditions: 10 µM
# A498 renal = conditions: 10 µM unless noted
# CCRF-CEM leukemia = conditions: 10 µM unless noted
# MOLT-4 leukemia = conditions: 10 µM unless noted
Structure (SMILES),growth (SK-MEL-2 melanoma),growth (EKVX NSCLC),growth (SN12C renal),growth (UO-31 renal),growth (TK-10 renal),growth (ACHN renal),growth (CAKI-1 renal),growth (A498 renal),growth (CCRF-CEM leukemia),growth (MOLT-4 leukemia)
COc1ccc(-c2nc(SCCC(C)C)nc(N/N=C\c3ccc(O)cc3)c2C#N)cc1,104%,93.1%,67.6%,76.8%,157%,60.9%,78%,92.5%,54.7%,64.5%
NS(=O)(=O)Oc1ccc2nc(Nc3ccc(F)c(F)c3)ccc2c1,116%,93.4%,88%,73.3%,118%,85.8%,76.7%,74.5%,67.8%,67%
Cn1c2ccccc2c2c3c(c4c5ccc(Br)cc5oc4c21)C(=O)N(O)C3=O,98.6%,96.6%,92.7%,-91.6% (active),101%,69.5%,40.4%,-6.15% (active),14.6%,7.13% (active)
O=C(CCCCCCN1CC(=O)N2[C@@H](c3cc(F)cc(F)c3)c3[nH]c4ccccc4c3C[C@H]2C1=O)NO,62.1%,78.9%,71.9%,61.6%,69.6%,88.8%,64.7%,77.6%,16.5%,14.2%
COC(=O)Nc1ccc(-c2nc(-c3cccc(O)c3)c(-c3ccnc(Br)c3)[nH]2)cc1,77.8%,68.5%,60.4%,42.9%,73.5%,60.4%,45.6%,73.4%,22.8%,21.5%
NC(=O)c1c(NC(=O)c2cccc(C(F)(F)F)c2F)sc2c1CCC(=O)C2,102%,40.8%,27.2%,-7.62% (active),29.8%,6.7% (active),-8.99% (active),70.9%,11.7%,13.5%
CC1CCN(S(=O)(=O)c2ncsc2-c2ccccc2)CC1,96.2%,74.7%,95.4%,86.9%,127%,87%,77.4%,81.6%,74.2%,66.7%
O=C1CSC(=O)N1Cc1cc2ccccc2nc1Cl,94.7%,98.7%,97.4%,77.7%,98.5%,104%,86.1%,106%,107%,102%
O=C(NNc1nc2cc(F)c(F)cc2n2cccc12)c1ncccn1,34.5%,17.3%,23.9%,17.7%,48.6%,12.7%,18.2%,17.7%,12.7%,16.6%
O=C(O)c1ccc(-n2cc(CNc3ccc(F)cc3)c(-c3ccc(C(F)(F)F)cc3)n2)cc1,110%,74.4%,94.4%,67.2%,110%,76.6%,76.2%,90.3%,81.9%,81%
O=C(C[n+]1ccnc2ccccc21)c1ccc(O)c(O)c1,77.7%,94.2%,59.5%,40.3%,43.1%,17.8%,69.8%,87.7%,4.57% (active),11.6%
Oc1ccc(CSc2nnc(-c3ccncc3)n2-c2ccccc2)c2cccnc12,29.7%,48.2%,11%,9.11% (active),34.1%,14.4%,15.7%,44%,13.1%,20.1%
Cc1occc1-c1nc2s/c(=C\c3cn(-c4ccccc4)nc3-c3ccccc3)c(=O)n2n1,99.9%,99.4%,89.3%,90.5%,106%,108%,89.2%,92.9%,90.9%,107%
CC1=C2C(=C[C@@](C)(COS(N)(=O)=O)[C@@H]2O)C(=O)[C@](C)(O)C12CC2,41.2%,94.9%,81.2%,54.6%,95.9%,47.4%,85.8%,55.7%,98.2%,97.3%
CC(C)N=C(N/C(N)=N/c1nc2ccccc2s1)NC(C)C,107%,67.6%,45.6%,46.4%,80.6%,55.4%,45.2%,72.8%,52.9%,55.2%
CCCCSc1nnc(-c2ccc(-c3ccc(Cl)cc3)nc2C)o1,106%,95.4%,98.2%,93.4%,109%,104%,95.4%,71%,99.7%,96.3%
C#C[C@]1(O)CC[C@H]2[C@@H]3CC=C4c5sc(-c6ccccn6)nc5CC[C@]4(C)[C@H]3CC[C@@]21C,70.7%,77.7%,87.2%,35.8%,104%,75.8%,87.7%,70.6%,37.5%,21.7%
Cc1cc(C(=O)Nc2ccc(SC#N)cc2)c(C)o1,110%,90.4%,70.6%,49.3%,101%,100%,81.7%,94.4%,28.8%,29.7%
Oc1ccc(CSc2nnc(-c3ccc(Cl)cc3)o2)c2cccnc12,54.9%,34%,37.4%,2.83% (active),39.1%,11.4%,20.2%,75.5%,13.3%,15.3%
O=C(Nc1cc(F)cc2cccnc12)c1cnc(N2CCOCC2)cn1,96%,63.6%,83.5%,46.1%,61.6%,34.8%,64.9%,86.6%,28.6%,29.7%
C/C(=C(/C)C1CC1CCN(C(=O)c1ccc([N+](=O)[O-])cc1)S(=O)(=O)c1ccc(C)cc1)C1CCCCC1 (stereo not given),102%,82.4%,91.8%,92.2%,108%,99%,84.9%,105%,93.6%,80.3%
O=S(=O)(Nc1ccc2c(c1)OC(F)(F)O2)c1ccc(-c2cnc(C3CC3)o2)cc1,41.3%,58%,52.8%,56.7%,84.3%,57.1%,17.5%,23.2%,24.1%,30.3%
CS(=O)(=O)c1ccc(-c2nn(-c3ccccc3)cc2/C=C/C(=O)c2ccc(Br)cc2)cc1,103%,87.5%,88.1%,79.6%,107%,94%,84.6%,84.1%,41.8%,60.6%

Structure (SMILES),growth (SK-MEL-2 melanoma),growth (EKVX NSCLC),growth (SN12C renal),growth (UO-31 renal),growth (TK-10 renal),growth (ACHN renal),growth (CAKI-1 renal),growth (A498 renal),growth (CCRF-CEM leukemia),growth (MOLT-4 leukemia)
C#C[C@]1(O)CC[C@H]2[C@@H]3CC=C4c5sc(-c6ccc(OC)cc6)nc5CC[C@]4(C)[C@H]3CC[C@@]21C,53.8%,76.8%,84.2%,18.9%,78%,59.8%,64.4%,56%,26.8%,7.24% (active)
CC(C)=CCC[C@](C)(O)[C@H]1CC[C@]2(C)[C@@H]1CC[C@@H]1[C@@]3(C)CCC(NC(=O)c4ccccc4C(=O)O)C(C)(C)[C@@H]3CC[C@]12C (stereo not given in full),39.8%,101%,92.9%,85.2%,106%,73.5%,66.4%,103%,95.9%,97.5%
C#CCOc1ccc(/C=N/Nc2nc(-c3cc4cc(Br)cc(Br)c4oc3=O)cs2)cc1,109%,92.2%,92.1%,88.5%,142%,98.8%,88.1%,85.4%,94.4%,62.8%
CCn1c2ccc(/C=N/OCCCN(C)C)cc2c2cc(/C=N/OCCCN(C)C)ccc21,125%,48.6%,63.6%,-90.4% (active),132%,-15.5% (active),-16.5% (active),54.1%,9.36% (active),0.746% (active)
CC(=O)Nc1ccc(NC(=O)Nc2cccc(-c3nc(-c4ccc(NC(=O)c5cccnc5)cc4Cl)no3)c2)cc1C(F)(F)F,-68.5% (active),-39% (active),-65% (active),52.9%,-31.7% (active),34.2%,-68.9% (active),-64.8% (active),-14.5% (active),-30.8% (active)
Oc1ccc(CSc2nnc(-c3ccc(Oc4ccccc4)cc3)o2)c2cccnc12,39.9%,23.6%,23.8%,2.75% (active),34.8%,-2.93% (active),60.3%,78.9%,16%,26.9%
N/C(=N\c1nc2ccc([N+](=O)[O-])cc2s1)C(Cl)(Cl)Cl,120%,52%,79.7%,43.8%,78.3%,9.8% (active),31.4%,32.6%,77.4%,77%
O=C(NNc1nc2cc(F)cc(F)c2n2cccc12)c1ncccn1,23.2%,11.1%,15.7%,16%,26%,9.54% (active),17.4%,23.8%,7.19% (active),13%
O=C1CC2(CCOCC2)Oc2ncccc21,95.9%,93.5%,33.1%,101%,60.5%,36.3%,94.2%,99.6%,0.712% (active),13.5%
C#C[C@]1(O)CC[C@H]2[C@@H]3CC=C4c5sc(Nc6cccc(C)n6)nc5CC[C@]4(C)[C@H]3CC[C@@]21C,-9.35% (active),8.96% (active),56.4%,-15.4% (active),77.2%,33.1%,2.65% (active),-29.2% (active),2.04% (active),-25.2% (active)
O=C(NNc1nc2cc(F)c(F)cc2n2cccc12)c1cccnn1,19.3%,7.06% (active),15.8%,13.3%,39.5%,10.2%,11.8%,14.2%,7.8% (active),7.86% (active)
O=C1c2c(c3c4cc(Br)ccc4[nH]c3c3ccc4ccccc4c23)C(=O)N1CCN1CCCCC1,112%,81.1%,41.1%,48.7%,132%,18.5%,31.2%,72.7%,-0.774% (active),-1.44% (active)
O=C1NC(=O)c2c1c1c3ccccc3ccc1c1[nH]c3ccccc3c21,-12.5% (active),11.1%,17.3%,-4.64% (active),-4.05% (active),-2.53% (active),4.16% (active),-36.3% (active),9.91% (active),3.16% (active)
O=C(NCCCNc1cc(-c2cn(-c3ccccc3)nc2-c2cccc(O)c2)ccn1)Nc1ccc(F)cc1,-4.51% (active),33.8%,31.1%,6.93% (active),65%,24.8%,12.8%,-6.39% (active),11%,4.57% (active)
CC(C)(C)OC(=O)N1CCN(S(=O)(=O)/N=C2\NC(=O)NC2=C(Cl)Cl)CC1,88.9%,90.8%,91.7%,91.6%,124%,99.5%,98.8%,83.7%,29.4%,89%
O=C(NNc1nc2cc(F)c(F)cc2n2cccc12)c1ccncn1,29.8%,12.2%,26.2%,20.7%,27.1%,14.1%,17.2%,46.5%,7.72% (active),8.93% (active)
CCCC(=O)NC(c1cccnc1)c1ccc2c(C)ccnc2c1O (stereo not given),42.5%,15.1%,29.1%,11.8%,33.3%,13.8%,19.2%,37.8%,4.51% (active),13.9%
Cn1c2ccc(Br)cc2c2c3c(c4c5cc(F)ccc5oc4c21)C(=O)N(O)C3=O,110%,90.1%,90.2%,75.4%,142%,78%,69.2%,94.2%,14.7%,43%
COc1cc(C2=NN(C(C)=O)C(c3ccc(N4CCOCC4)cc3)C2)cc(OC)c1OC (stereo not given),97%,101%,98.3%,84%,108%,99.6%,94.7%,78.7%,97.3%,106%
O=C(NCCNc1cc(-c2cn(-c3ccccc3)nc2-c2cccc(O)c2)ccn1)Nc1ccc(Cl)c(C(F)(F)F)c1,104%,56.7%,65.6%,42.1%,98.1%,44.2%,46%,72.5%,54.1%,47.1%
CS(=O)(=O)c1ccc(-c2nn(-c3ccccc3)cc2/C=N/NC(=O)c2ccncc2)cc1,107%,98.4%,98.6%,94.2%,97.3%,107%,93.9%,113%,102%,97.2%
CN1CCN(c2ccc(NC(=O)Nc3ccc4c(ccn4-c4cccc(C(N)=O)n4)c3)cc2C(F)(F)F)CC1,21.1%,78.4%,84.1%,75.6%,97.4%,71.8%,87.1%,85.3%,8.43% (active),3.75% (active)
